From PubChem
Sampled rows, rich in hits. Any-hit rate of the full collection: about 19%.
HT1080NT lethal: kills 2HG-producing HT-1080-NT fibrosarcoma cells | HT-1080-NT fibrosarcoma viability, CellTiter-Glo ATP luminescence, 48 h | Potency, µM (doses to about 46.1 µM), without a hit: top-dose activity, negative = less viability, hits mostly cytotoxic | 1.6% of 360,000 active | AID 686970;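 note: NT is the 2HG producing partner of a matched IDH1 knockdown line; potency is the fitted concentration of half-maximal effect; 0% = DMSO-treated cells and -100% = media-only wells without cells; nearly all actives have a fitted effect of over 55% in size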
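HT-1080-NT; 750 cells/well; 5% FBS RPMI; 48 h compound, 37 degrees C; CellTiter-Glo luminescence; curve fitting and curve-class assignment.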
HT1080 IDH1KD tx: toxicity to HT-1080 IDH1 knockdown cells (counter line); HT-1080 IDH1 knockdown viability, ATP luminescence, 48 h; Potency, µM (top dose mostly 46.1 µM), inactives show at the highest dose activity, negative = toxicity, usual class: cytotoxic; 2% of 360,000 active;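 note: potency is the fitted concentration of half-maximal effect; 0% = DMSO wells and -100% = cell-free medium wells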
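Using the IDH1-knockdown HT-1080 line run in the same batch and compound series as the NT line, viability after 48 h at 37 °C was determined by CellTiter-Glo luminescence and expressed as % activity.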
TDP1 cell CPT: DT40-hTDP1 cell growth loss with CPT; chicken DT40 Tdp1-/-;hTDP1 cells + 20 nM CPT, ATP luminescence, 48 h; Potency, µM (doses to about 46.2 µM), inactives show at the highest dose activity change, negative = growth inhibition, usual class: inhibitors; 12% of 420,000 active; AID 686979; note: potency is the fitted concentration of half-maximal effect; nearly all actives have a fitted effect of over 55% in size
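Chicken DT40 Tdp1-/- cells stably complemented with human TDP1 were seeded at 400 cells/well in medium containing 20 nM camptothecin, exposed to pin-transferred compounds, and grown at 37 °C for at least 48 hr. Viability was read as ATP luminescence.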
DT40 TDP1 no CPT: qHTS for Inhibitors of human tyrosyl-DNA phosphodiesterase 1 (TDP1): qHTS in cells in absence of CPT | DT40 Tdp1-/- hTDP1 cells, no CPT, ATP luminescence, 48 h | Potency, µM (highest dose often 46.2 µM), for the others: at the top dose activity change, negative = growth inhibition, usual class: inhibitors | 15% of 420,000 active | AID 686978, 2013; note: potency is the fitted concentration of half-maximal effect; nearly all actives have a fitted effect of over 55% in size
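Seeded 400 DT40-hTDP1 cells/well (vehicle DMSO, no 20 nM CPT); pinned compounds; ≥48 hr at 37 °C; CellTiter-Glo luminescence as viability measure.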
IL-1B inflam inh: blocks inflammasome-driven IL-1 beta release | activity change, % at 57.5 µM | AID 743279 | 4.7% of 360,000 active | THP-1 LPS/ATP IL-1B secretion, AlphaLISA, 16 h; hits give low values; in the data active = activity change below about -50%; inconclusive = mostly about -30% to -49%
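Secreted IL-1B measured by AlphaLISA bead assay after 16 h compound exposure of THP-1 cells; compounds (final up to 57.5 uM) added 1 h before LPS (250 ng/mL) and ATP (1.25 mM) stimulation; lower signal means less secretion.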
* marks the source's active call; other numbers are inactive results; i = inactive; ? = inconclusive; . = no result given; [ ] = remark or other dose. Unless noted, calls come from the whole dose curve; as a rule, active = well fitted curve in the direction sought with a large enough effect; inconclusive = small, poorly fitted or top-dose-only effect, or another doubt; inactive = no such curve, though single readings can be large; an effect the other way counts as inactive or inconclusive. Unless noted, % is set by controls: 0 for no effect and ±100 for the full control effect.

SMILES | HT1080NT lethal | HT1080 IDH1KD tx | TDP1 cell CPT | DT40 TDP1 no CPT | IL-1B inflam inh
COc1ccccc1CCN=C(N)NS(=O)(=O)c1ccccc1F | 0.0% | 3.9% | -0.7% | -8.0% | -3.0
CSc1c(C#N)sc(=S)n1-c1ccc(C)cc1 | -18.1% | 5.7% | 6.9% | -29.0% | -5.4
COc1cc(/C(C)=N/NC(=S)NC(C)C)cc(OC)c1OC | -4.4% | -10.2% | 1.3µM* | 1.16µM* | ?
Cc1nc([N+](=O)[O-])c(Br)n1CC(=O)c1cccc([N+](=O)[O-])c1 | -24.5% | ? | 14.6µM* | 16.4µM* | -97.9*
O=C(O)c1ccccc1C(=O)c1ccc2c(c1)N(Cc1ccc(Cl)c(Cl)c1)C(=O)CO2 | -29.0% | -23.4% | -23.9% | ? | -52.9*
CCOc1ccc(CNC(=O)CN2C(=O)C3CCCCN3c3ccc(C(=O)N4CCCC4)cc32)cc1 (stereo not drawn) | . | . | -27.2% | ? | .
C#CCN(C(=O)c1cc(COc2ccc(C)c(C)c2)on1)C1CCCCC1 | -0.9% | 2.0% | ? | 23.1µM* | i
CCC1CCC/C1=N\NC(=O)c1ccoc1C (stereo not drawn) | -0.3% | 15.5% | -1.6% | 19.7% | 10.2
CCn1c(SCC(=O)Nc2cc(C)on2)nnc1-c1ccc(OC)cc1 | 12.4% | 4.4% | 3.2% | -15.4% | 36.2
NC(=O)c1nsc(C(=O)N(c2cccc(F)c2)C(C(=O)NCC2CCCO2)c2cccs2)c1N (stereo not drawn) | -14.6% | -14.7% | ? | ? | -14.5
CC(=O)OC[C@@H]1CN(Cc2cccc(C(F)(F)F)c2)C[C@H](n2cnc3c(NCc4ccco4)ncnc32)O1 | -15.5% | -23.5% | ? | ? | 11.9
CCC(C)(C)NC(=O)C(c1ccc(F)cc1)N(CCOC)C(=O)CCC(=O)Nc1nccs1 (stereo not drawn) | 9.1% | 14.5% | 0.0% | -8.8% | 2.3
CSc1nc(N)c2c(n1)N(C)C=NS2(=O)=O | 4.9% | 11.8% | 6.4% | -16.5% | -1.0
COc1cc(C(=O)O/N=C2/C=C(C)C(=O)C=C2C)cc(OC)c1OC | 5.6% | 21.2% | 8.2µM* | 2.06µM* | 17.5
CC(=O)Nc1ccc(C(=O)N2CCCCC2c2cc(C(=O)Nc3ccccc3Cl)no2)cc1 (stereo not drawn) | -13.6% | -4.0% | -17.7% | -1.5% | 0.0
O=C(CSC1=NS(=O)(=O)c2ccccc2N1)NCCc1ccccc1 | 2.6% | 5.7% | 12.9% | 0.4% | 10.2
O=C(Cc1ccc(S(=O)(=O)N2CCOCC2)s1)Nc1ccc2c(c1)CCC2 | -1.6% | -25.8% | -20.3% | ? | ?
COc1ccc(C(=O)Nc2ccc3[nH]ncc3c2)cc1OC | -13.0% | -6.0% | 19.8% | -1.3% | -7.6
CCc1ccc(NC(=O)N(Cc2c[nH]c3ccccc23)C2CCCCCC2)cc1 | . | . | 20.6µM* | 7.31µM* | .
CCc1ccccc1N(CC(=O)N1CCCC1)S(C)(=O)=O | 3.8% | -2.0% | -1.0% | -19.2% | -2.1
Cc1cccc(-n2cnc3cc(C(=O)NC4CCCCCC4)ccc32)c1 | . | . | 3.26µM* | 4.61µM* | .
CN(Cc1ccco1)c1nc(-c2ccccc2C(F)(F)F)nc2ccccc12 | . | . | ? | -18.6% | .
Cc1cc(NC(=O)COC(=O)c2ccco2)no1 | 14.4% | 22.0% | 7.8% | -0.8% | 16.1
Cc1ccc(C(=O)Nc2sc(C)c(-c3ccccc3)c2C(N)=O)cc1[N+](=O)[O-] | 17.6% | 8.9% | 13µM* | 18.4µM* | -3.9
COc1cccc(-c2nc(Oc3cccc(C)c3C)c3ccccc3n2)c1O | 8.5% | 13.2% | -29.8% | ? | 22.3
SMILES | HT1080NT lethal | HT1080 IDH1KD tx | TDP1 cell CPT | DT40 TDP1 no CPT | IL-1B inflam inh
CC1C(=O)N(Cc2cccc(F)c2)c2ccccc2N1C(=O)c1ccccc1 (stereo not drawn) | -26.4% | -13.7% | ? | 14.6µM* | -14.4
C=CCNC(=S)N1CCN(c2cc3c(cc2F)c(=O)c(C(=O)O)cn3CC)CC1 | 14.5% | 0.6% | ? | ? | ?
CC(C)CN(C(=O)COC(=O)CCc1nc2ccccc2s1)c1c(N)n(Cc2ccccc2)c(=O)[nH]c1=O | 4.8% | 7.6% | 16.4µM* | ? | -7.3
CCOC(=O)c1cccc(NC(=O)C2Cc3ccccc3N2C(=O)c2ccccc2)c1 (stereo not drawn) | . | . | -25.4% | -21.9% | .
CCN(C(=O)C1CCN(S(=O)(=O)c2cc(Br)cc3c2N(C(C)=O)CC3)CC1)c1cccc(C)c1 | . | . | ? | 23.1µM* | .
CCOC(=O)c1c(C)oc2nc(C)nc(NCCCN3CCN(c4ccc(F)cc4)CC3)c12 | . | . | 20.6µM* | 20.6µM* | .
CCOc1ccc(NC(=S)NC(=O)c2c(Cl)cnn2CC)c([N+](=O)[O-])c1 | 7.3% | 4.4% | 3.5% | -3.6% | -15.1
CC1(C)CC(N(Cc2ccc(F)cc2)C(=O)c2ccc(F)cc2)CCO1 (stereo not drawn) | 4.8% | 5.7% | -21.9% | ? | -14.3
CCOn1c(=O)c(=O)n(OC)c2ccccc21 | 5.4% | 2.7% | 5.3% | -26.7% | 12.4
CC(=O)Nc1cc(-c2ccsc2)cn2c(-c3ccc(F)cc3)cnc12 | ? | ? | 16.4µM* | 18.4µM* | -10.3
CC1(C(=O)NCCc2c[nH]c3ccccc23)CCN1Cc1ccccc1OC(F)F (stereo not drawn) | 23.1µM* | ? | 18.4µM* | ? | -20.4
Cc1ccc(NC(=O)CSc2nc(-c3ccco3)nc3cc(=O)[nH]n23)cc1 | . | . | 9.3% | -4.9% | .
CC(=O)N1CCc2cc(S(=O)(=O)NC(Cc3ccccc3)C(=O)Nc3cc(C)ccc3C)ccc21 (stereo not drawn) | . | . | -0.4% | -21.5% | .
COc1ccc(N(CC(=O)Nc2ccc(C)c(F)c2)S(=O)(=O)c2c(C)noc2C)cc1 | -14.8% | -21.0% | ? | -2.2% | 22.3
CC(CC(=O)N1CCN(C(=O)c2ccccc2)CC1)c1ccccc1 (stereo not drawn) | 16.9% | 15.0% | 6.5% | -2.3% | 8.1
CC(C)c1ccc(/C=C2\SC(=O)N(CC(=O)NCCCn3ccnc3)C2=O)cc1 | -18.1% | 0.0% | ? | 14.6µM* | -0.7
O=C(Cc1ccccc1)N[C@H](c1ccccc1)P(=O)(O)CO | 11.1% | 12.2% | -2.5% | 3.3% | 12.3
COc1ccc(N(CC(=O)Nc2ccc3c(c2)OCO3)S(C)(=O)=O)c(OC)c1 | -6.1% | -7.4% | -22.2% | -0.1% | 0.7
CCn1nc(C)c(C(=O)Nc2cc(Oc3cc(C)cc(C)c3)cc([N+](=O)[O-])c2)c1C | ? | ? | ? | 20.6µM* | 6.8
OC(c1ccccc1)(c1nc(-c2cc3ccccc3o2)cs1)C(F)(F)F (stereo not drawn) | 16.4µM* | ? | 20.6µM* | 16.4µM* | 0.0
Cc1ccccc1CN(C)CC(=O)Nc1c(C)cccc1C(C)C | -7.0% | -21.4% | ? | 3.26µM* | -86.1*
